The results in this text go back to PubChem BioAssay (EPA / NIEHS).

Results filed as inconclusive are left out. Active and inactive are the calls of the source. How the source made its calls: active means hit-call score of the fitted dose curve at least 0.9, where 1 is the maximum; inconclusive means response in the unintended direction; inactive means score below 0.9.

Experiment [1] concerns the target human Matrix Metalloproteinase-7 (MMP7), MMP7 (gene 4316) (UniProt P09237). The experiment can be described thus: NVS_ENZ_hMMP7: NovaScreen (NVS) Enzymatic Assay for human Matrix Metalloproteinase-7 (MMP7) (AID 2283183). An outline of the steps:
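Cell-free fluorescence enzymatic assay read 1 h after compound addition, activity loss analyzed against DMSO. Primary duplicate testing at 25 uM; compounds meeting threshold rerun in singleton concentration-response up to 50 uM.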

Experiment [2] deals with human Janus Kinase 2 (Jak2), JAK2 (gene 3717) (UniProt O60674). The experiment can be described thus: NVS_ENZ_hJak2: NovaScreen (NVS) Enzymatic Assay for human Janus Kinase 2 (Jak2) (AID 2283169). An outline of the steps: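 Cell-free recombinant human JAK2 enzyme activity assay, fluorescence/electrophoretic mobility shift read 1 h after dosing. Screened in duplicate at 25 uM, then concentration-response up to 50 uM; activity as signal loss relative to DMSO.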

The target in experiment [3] is human Phosphodiesterase 4A1 (PDE4A1), PDE4A (gene 5141) (UniProt P27815). The experiment can be described thus: NVS_ENZ_hPDE4A1: NovaScreen (NVS) Enzymatic Assay for human Phosphodiesterase 4A1 (PDE4A1) (AID 2283191). The procedure, abridged: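 Cell-free recombinant human PDE4A1 with fluorescent substrate; product separated by electrophoretic mobility shift, 1 h. Screened at 25 uM, then up to 50 uM in concentration-response; loss of signal fitted against DMSO.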

The target in experiment [4] is human Phosphodiesterase 10 (PDE10), PDE10A (gene 10846) (UniProt Q9Y233). The experiment can be described thus: NVS_ENZ_hPDE10: NovaScreen (NVS) Enzymatic Assay for human Phosphodiesterase 10 (PDE10) (AID 2283195). An outline of the steps:
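Fluorescence/mobility-shift readout of PDE10A enzyme activity, taken 1 h post-dosing. Primary screen in duplicate at 25 uM; actives (e.g. ≥30% inhibition) retested as singleton concentration-response, top concentration 50 uM.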

Experiment [5] has as its target Mitogen-activated protein kinase 3 (Homo sapiens) (UniProt P27361). The experiment in a line: NVS_ENZ_hMAPK3: NovaScreen (NVS) Enzymatic Assay for human Mitogen-Activated Protein Kinase 3 (MAPK 3) (AID 2283177). The procedure, abridged: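 Cell-free enzymatic assay with recombinant protein and specific substrate; fluorescence and electrophoretic mobility shift read-out 1 h after dosing. Primary screen duplicate at 25 uM; actives then run in concentration-response up to 50 uM, loss of signal versus DMSO.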

Experiment [6] addresses human Mitogen- and Stress-activated Protein Kinase-1 (Msk1), RPS6KA5 (gene 9252) (UniProt O75582). The experiment can be described thus: NVS_ENZ_hMsk1: NovaScreen (NVS) Enzymatic Assay for human Mitogen- and Stress-activated Protein Kinase-1 (Msk1) (AID 2283187). An outline of the steps:
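Recombinant kinase with fluorescent substrate; product separated by electrophoretic mobility shift, read 1 h after dosing. Screened in duplicate at 25 uM; hits (e.g. ≥30% inhibition) tested in concentration–response up to 50 uM. DMSO baseline.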

Experiment [7] has as its target human LYN Proto-Oncogene, Src family Tyrosine Kinase (LynA), LYN (gene 4067) (UniProt P07948). The experiment can be described thus: NVS_ENZ_hLynA: NovaScreen (NVS) Enzymatic Assay for human LYN Proto-Oncogene, Src family Tyrosine Kinase (LynA) (AID 2283173). The procedure, abridged: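 Recombinant kinase with fluorescent substrate; product separated from substrate by electrophoretic mobility shift and read 1 h after dosing. Duplicate screen at 25 uM, then concentration-response up to 50 uM; activity scored as signal loss against DMSO.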

Experiment [8] has as its target human Matrix Metalloproteinase-2 (MMP2), MMP2 (gene 4313) (UniProt P08253). The experiment can be described thus: NVS_ENZ_hMMP2: NovaScreen (NVS) Enzymatic Assay for human Matrix Metalloproteinase-2 (MMP2) (AID 2283184). An outline of the steps:
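Cell-free recombinant MMP2 activity with a fluorescent substrate, read 1 h after dosing. Primary screen in duplicate at 25 uM; actives then run in concentration series; loss of signal fitted versus DMSO.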

For experiment [9], the target named is human Matrix Metalloproteinase-9 (MMP9), MMP9 (gene 4318) (UniProt P14780). The experiment in a line: NVS_ENZ_hMMP9: NovaScreen (NVS) Enzymatic Assay for human Matrix Metalloproteinase-9 (MMP9) (AID 2283190).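 Further: cell-free recombinant MMP9 protease activity read by fluorescent substrate signal; active means inhibition seen as loss of fluorescence signal versus DMSO.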 The procedure, abridged:
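Extracted enzyme, fluorescent substrate, 1 h post-dose read. Single conc 25 uM in duplicate, then concentration series for actives. Activity = signal loss relative to DMSO negative control.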

The target in experiment [10] is human c-Jun N-terminal Kinases (JNK2), MAPK9 (gene 5601) (UniProt P45984). The experiment can be described thus: NVS_ENZ_hJNK2: NovaScreen (NVS) Enzymatic Assay for human c-Jun N-terminal Kinases (JNK2) (AID 2283171). The procedure, abridged:
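Cell-free recombinant human JNK2 activity assay; fluorescent substrate and product separated by electrophoretic mobility shift, read 1 h after dosing. Primary duplicate screen at 25 uM; actives run in concentration-response up to 50 uM, relative to DMSO.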

The target of experiment [11] is human Phosphodiesterase 5 (PDE5), PDE5A (gene 8654) (UniProt O76074). The experiment can be described thus: NVS_ENZ_hPDE5: NovaScreen (NVS) Enzymatic Assay for human Phosphodiesterase 5 (PDE5) (AID 2283194). An outline of the steps: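 Recombinant human PDE5 with specific substrate, read 1 h after dosing by fluorescence with electrophoretic mobility-shift separation of substrate and product. Initial single-concentration duplicate screen at 25 uM, actives followed in concentration series; loss of activity versus DMSO.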

Experiment [12] deals with human Matrix Metalloproteinase-3 (MMP3), MMP3 (gene 4314) (UniProt P08254). The experiment in a line: NVS_ENZ_hMMP3: NovaScreen (NVS) Enzymatic Assay for human Matrix Metalloproteinase-3 (MMP3) (AID 2283185). An outline of the steps:
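Cell-free recombinant human MMP3 activity, fluorescence intensity read 1 h after dosing. Primary screen duplicate at 25 uM, actives retested in concentration series; loss of signal vs DMSO baseline.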

Experiment [13] concerns the target cAMP-dependent protein kinase catalytic subunit alpha (Homo sapiens) (UniProt P17612). The experiment can be described thus: NVS_ENZ_hPKA: NovaScreen (NVS) Enzymatic Assay for human Protein Kinase A (PKA) (AID 2283192). The procedure, abridged: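 Recombinant human PKA with specific fluorescent substrate, product separated by electrophoretic mobility shift, read 1 h after dosing. Primary screen at 25 uM in duplicate; actives then run in concentration-response up to 50 uM, activity relative to DMSO.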

Experiment [14] concerns the target human Phosphoinositide 3-kinase alpha (PI3Ka), PIK3CA (gene 5290) (UniProt P42336). The experiment can be described thus: NVS_ENZ_hPI3Ka: NovaScreen (NVS) Enzymatic Assay for human Phosphoinositide 3-kinase alpha (PI3Ka) (AID 2283196). An outline of the steps:
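Fluorescence/mobility-shift readout of substrate conversion by recombinant enzyme, 1 h post-dosing. Primary screen in duplicate at 25 uM; actives (e.g. ≥30% inhibition) retested in singleton concentration-response, top concentration 50 uM.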

Experiment [15] has as its target Tyrosine-protein phosphatase non-receptor type 11 (Homo sapiens) (UniProt Q06124). The experiment in a line: NVS_ENZ_hPTPN11: NovaScreen (NVS) Enzymatic Assay for human Protein Tyrosine Phosphatase Non-receptor Type 11 (PTPN11) (AID 2283202). An outline of the steps:
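Recombinant human PTPN11 activity on a fluorescent substrate, with substrate/product separated by electrophoretic mobility shift; read 0.5 h after dosing, loss of signal vs DMSO. Duplicate 25 uM screen, then concentration-response up to 50 uM.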

Experiment [16] deals with human Insulin Receptor (InsR), INSR (gene 3643) (UniProt P06213). The experiment can be described thus: NVS_ENZ_hInsR: NovaScreen (NVS) Enzymatic Assay for human Insulin Receptor (InsR) (AID 2283168). The procedure, abridged:
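Fluorescent substrate phosphorylation by recombinant kinase, product resolved by electrophoretic mobility shift, read 1 h after dosing. Screened in duplicate at 25 uM; hits (e.g., 30% inhibition) run in concentration-response to 50 uM; DMSO as baseline.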

In experiment [17] the target is Serine/threonine-protein phosphatase PP1-alpha catalytic subunit (Homo sapiens) (UniProt P62136). The experiment can be described thus: NVS_ENZ_hPPP1CA: NovaScreen (NVS) Enzymatic Assay for human Protein Phosphatase 1 Aatalytic subunit Alpha (PPP1CA) (AID 2283200). An outline of the steps: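 Recombinant enzyme activity read by fluorescence with electrophoretic mobility shift separating substrate from product, 1.33 h after dosing; loss of signal vs DMSO baseline. Primary screen in duplicate at 25 uM; actives retested in concentration-response up to 50 uM.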

human Phosphodiesterase 4A1 (PDE4A1), PDE4A (gene 5141), sequence (P27815 whole entry, looked up): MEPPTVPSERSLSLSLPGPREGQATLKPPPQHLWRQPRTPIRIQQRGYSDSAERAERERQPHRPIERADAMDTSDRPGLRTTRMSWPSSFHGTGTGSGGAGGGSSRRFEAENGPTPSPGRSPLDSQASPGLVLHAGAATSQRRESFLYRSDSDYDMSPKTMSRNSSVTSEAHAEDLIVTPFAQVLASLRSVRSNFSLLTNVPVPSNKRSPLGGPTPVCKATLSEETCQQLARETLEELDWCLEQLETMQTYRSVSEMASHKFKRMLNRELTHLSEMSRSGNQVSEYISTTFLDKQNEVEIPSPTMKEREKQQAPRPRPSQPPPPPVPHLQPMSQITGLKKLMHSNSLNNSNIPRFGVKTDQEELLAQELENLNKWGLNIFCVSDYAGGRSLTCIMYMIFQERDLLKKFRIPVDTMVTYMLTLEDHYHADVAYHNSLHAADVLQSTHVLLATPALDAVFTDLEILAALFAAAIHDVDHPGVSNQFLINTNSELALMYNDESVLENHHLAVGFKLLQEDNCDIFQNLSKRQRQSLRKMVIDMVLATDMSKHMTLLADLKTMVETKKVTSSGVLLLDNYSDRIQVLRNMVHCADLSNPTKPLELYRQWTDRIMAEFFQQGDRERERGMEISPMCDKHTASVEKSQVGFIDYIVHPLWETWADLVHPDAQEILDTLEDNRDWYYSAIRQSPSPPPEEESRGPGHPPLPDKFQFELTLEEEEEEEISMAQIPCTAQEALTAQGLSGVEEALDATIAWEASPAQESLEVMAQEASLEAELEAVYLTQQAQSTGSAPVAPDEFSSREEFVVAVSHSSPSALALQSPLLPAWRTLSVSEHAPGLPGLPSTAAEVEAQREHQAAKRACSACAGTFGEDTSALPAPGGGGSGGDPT
human Phosphodiesterase 10 (PDE10), PDE10A (gene 10846), sequence (Q9Y233 whole entry, looked up): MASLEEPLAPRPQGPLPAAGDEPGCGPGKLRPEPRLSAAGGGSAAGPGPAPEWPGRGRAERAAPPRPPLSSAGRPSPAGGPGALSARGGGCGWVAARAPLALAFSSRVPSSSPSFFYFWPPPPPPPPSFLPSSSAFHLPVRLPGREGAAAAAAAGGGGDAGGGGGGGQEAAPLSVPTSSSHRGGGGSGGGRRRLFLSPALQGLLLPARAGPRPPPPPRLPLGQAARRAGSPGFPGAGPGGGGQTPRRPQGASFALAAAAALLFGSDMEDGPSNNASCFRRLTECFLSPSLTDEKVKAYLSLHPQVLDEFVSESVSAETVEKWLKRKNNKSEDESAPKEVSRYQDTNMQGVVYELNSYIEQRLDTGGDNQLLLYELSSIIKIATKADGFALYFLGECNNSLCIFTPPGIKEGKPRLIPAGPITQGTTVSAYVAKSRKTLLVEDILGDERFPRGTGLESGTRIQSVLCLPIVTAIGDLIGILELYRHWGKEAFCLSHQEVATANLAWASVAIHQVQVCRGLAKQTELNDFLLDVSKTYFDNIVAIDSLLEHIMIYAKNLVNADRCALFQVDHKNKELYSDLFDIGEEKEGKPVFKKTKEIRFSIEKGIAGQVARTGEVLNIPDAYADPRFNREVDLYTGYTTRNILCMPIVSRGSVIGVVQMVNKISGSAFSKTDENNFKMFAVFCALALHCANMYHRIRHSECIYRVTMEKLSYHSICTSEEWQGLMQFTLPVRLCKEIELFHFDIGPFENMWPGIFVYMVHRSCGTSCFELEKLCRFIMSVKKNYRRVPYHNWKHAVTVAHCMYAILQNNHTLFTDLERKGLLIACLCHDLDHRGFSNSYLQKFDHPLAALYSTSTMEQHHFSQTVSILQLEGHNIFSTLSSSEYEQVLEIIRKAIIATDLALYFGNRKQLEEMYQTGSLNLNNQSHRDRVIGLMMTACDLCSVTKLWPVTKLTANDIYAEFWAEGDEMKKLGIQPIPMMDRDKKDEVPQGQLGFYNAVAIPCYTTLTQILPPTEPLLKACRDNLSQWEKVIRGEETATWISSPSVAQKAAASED
Mitogen-activated protein kinase 3 (Homo sapiens), sequence (P27361 whole entry, looked up): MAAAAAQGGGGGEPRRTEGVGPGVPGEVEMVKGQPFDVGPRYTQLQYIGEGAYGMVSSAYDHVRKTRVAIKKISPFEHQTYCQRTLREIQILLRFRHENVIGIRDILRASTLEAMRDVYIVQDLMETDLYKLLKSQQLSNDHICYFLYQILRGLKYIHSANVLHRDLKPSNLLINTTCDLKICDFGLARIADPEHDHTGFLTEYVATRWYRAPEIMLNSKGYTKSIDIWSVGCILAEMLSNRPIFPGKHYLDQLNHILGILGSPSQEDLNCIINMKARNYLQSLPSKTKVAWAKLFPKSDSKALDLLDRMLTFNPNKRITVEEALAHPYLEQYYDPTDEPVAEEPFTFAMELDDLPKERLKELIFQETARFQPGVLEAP
human Matrix Metalloproteinase-9 (MMP9), MMP9 (gene 4318), sequence (P14780 whole entry, looked up): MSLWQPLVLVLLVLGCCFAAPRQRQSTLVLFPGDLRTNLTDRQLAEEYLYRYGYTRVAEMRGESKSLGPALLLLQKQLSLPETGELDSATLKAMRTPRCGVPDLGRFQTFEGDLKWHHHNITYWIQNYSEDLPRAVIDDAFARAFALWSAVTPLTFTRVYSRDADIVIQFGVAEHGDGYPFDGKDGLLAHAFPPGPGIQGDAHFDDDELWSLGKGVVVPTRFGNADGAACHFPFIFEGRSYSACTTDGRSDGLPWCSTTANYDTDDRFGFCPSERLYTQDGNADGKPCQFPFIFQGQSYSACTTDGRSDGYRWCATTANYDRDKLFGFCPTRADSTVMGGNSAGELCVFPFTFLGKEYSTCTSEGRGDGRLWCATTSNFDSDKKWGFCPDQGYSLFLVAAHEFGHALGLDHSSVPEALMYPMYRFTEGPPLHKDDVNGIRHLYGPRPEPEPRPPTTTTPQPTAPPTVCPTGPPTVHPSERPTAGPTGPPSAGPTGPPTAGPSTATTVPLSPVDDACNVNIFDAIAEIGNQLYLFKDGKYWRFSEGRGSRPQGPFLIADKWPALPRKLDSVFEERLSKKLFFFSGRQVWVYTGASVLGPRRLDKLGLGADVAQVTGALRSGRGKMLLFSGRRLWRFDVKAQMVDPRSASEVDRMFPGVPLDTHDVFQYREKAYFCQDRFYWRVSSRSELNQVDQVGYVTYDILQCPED
human LYN Proto-Oncogene, Src family Tyrosine Kinase (LynA), LYN (gene 4067), sequence (P07948 whole entry, looked up): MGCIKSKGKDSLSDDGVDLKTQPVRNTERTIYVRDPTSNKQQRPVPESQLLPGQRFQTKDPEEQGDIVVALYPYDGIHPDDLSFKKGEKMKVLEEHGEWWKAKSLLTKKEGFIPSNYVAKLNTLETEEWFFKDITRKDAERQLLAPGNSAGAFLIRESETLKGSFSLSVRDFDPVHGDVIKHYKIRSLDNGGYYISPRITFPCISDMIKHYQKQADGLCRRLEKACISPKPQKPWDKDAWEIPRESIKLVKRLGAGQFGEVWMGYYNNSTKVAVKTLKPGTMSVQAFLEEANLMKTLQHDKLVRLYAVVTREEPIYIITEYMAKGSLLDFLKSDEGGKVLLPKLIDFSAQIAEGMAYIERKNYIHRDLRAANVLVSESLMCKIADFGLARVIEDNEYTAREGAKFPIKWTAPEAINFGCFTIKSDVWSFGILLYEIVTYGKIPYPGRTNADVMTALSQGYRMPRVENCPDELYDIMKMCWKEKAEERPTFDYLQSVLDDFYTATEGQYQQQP
human Janus Kinase 2 (Jak2), JAK2 (gene 3717), sequence (O60674 whole entry, looked up): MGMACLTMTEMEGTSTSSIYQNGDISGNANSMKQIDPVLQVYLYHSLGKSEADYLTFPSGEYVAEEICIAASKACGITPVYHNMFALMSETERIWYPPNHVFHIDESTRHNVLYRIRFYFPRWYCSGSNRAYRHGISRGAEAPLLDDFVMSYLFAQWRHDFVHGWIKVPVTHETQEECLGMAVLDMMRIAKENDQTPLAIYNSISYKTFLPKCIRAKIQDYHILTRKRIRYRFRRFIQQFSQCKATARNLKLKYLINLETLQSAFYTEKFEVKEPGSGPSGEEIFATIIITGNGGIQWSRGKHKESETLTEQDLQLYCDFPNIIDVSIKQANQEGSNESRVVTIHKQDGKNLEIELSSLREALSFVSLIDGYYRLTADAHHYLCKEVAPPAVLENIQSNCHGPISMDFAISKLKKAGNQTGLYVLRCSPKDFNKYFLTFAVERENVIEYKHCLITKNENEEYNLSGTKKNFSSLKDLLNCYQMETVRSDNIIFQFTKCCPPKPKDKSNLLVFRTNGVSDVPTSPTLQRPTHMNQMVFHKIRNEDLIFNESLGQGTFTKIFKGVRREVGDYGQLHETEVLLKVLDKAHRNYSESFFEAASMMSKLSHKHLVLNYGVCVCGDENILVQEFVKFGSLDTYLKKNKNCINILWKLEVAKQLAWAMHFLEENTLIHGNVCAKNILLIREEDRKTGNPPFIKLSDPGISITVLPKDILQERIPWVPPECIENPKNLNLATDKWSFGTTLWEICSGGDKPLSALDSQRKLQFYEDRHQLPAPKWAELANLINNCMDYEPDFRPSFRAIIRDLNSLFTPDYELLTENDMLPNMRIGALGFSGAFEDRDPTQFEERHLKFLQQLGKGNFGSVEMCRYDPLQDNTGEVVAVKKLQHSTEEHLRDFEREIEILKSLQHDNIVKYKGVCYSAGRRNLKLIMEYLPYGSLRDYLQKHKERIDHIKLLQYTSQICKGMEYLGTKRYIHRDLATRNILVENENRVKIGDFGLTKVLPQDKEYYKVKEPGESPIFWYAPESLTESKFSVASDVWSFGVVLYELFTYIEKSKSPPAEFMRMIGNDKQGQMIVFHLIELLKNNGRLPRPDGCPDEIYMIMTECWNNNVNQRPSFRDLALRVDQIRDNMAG
human Matrix Metalloproteinase-7 (MMP7), MMP7 (gene 4316), sequence (P09237 whole entry, looked up): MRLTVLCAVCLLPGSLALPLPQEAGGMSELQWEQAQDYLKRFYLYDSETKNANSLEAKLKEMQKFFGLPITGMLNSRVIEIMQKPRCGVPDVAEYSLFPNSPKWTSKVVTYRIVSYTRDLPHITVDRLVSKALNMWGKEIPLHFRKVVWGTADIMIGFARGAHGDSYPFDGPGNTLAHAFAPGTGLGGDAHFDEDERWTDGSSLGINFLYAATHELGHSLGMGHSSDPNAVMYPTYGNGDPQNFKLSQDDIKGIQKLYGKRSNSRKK

Turning to `CCOCCOCCOCCO`, the concentration at half-maximal activity (AC50) (in general, the concentration giving half of the maximal activity seen) in [1] was 28.2 µM (active).
For `CC[C@H]1CC[C@H](NCc2cc3c(cc2OC)[C@H]2C[C@H]2C(=O)N3C)[C@H](c2ccccc2)N1`, the compound was classed as inactive in experiment [2], in [3] and in experiment [4].
In the case of `O=C(NS(=O)(=O)/C=C/c1ccccc1)c1ccc(F)cc1Cl`, the call in [5] was inactive.
With `O=C(O)CC(O)C(=O)O` (stereo not given), the compound was called inactive in experiment [2], in [6], in experiment [3] and in experiment [4].
Turning to `CNS(=O)(=O)c1cc(C(=O)N2CCC(CCN3C4CCC3CC(n3c(C)nc5ccccc53)C4)(c3cccc(F)c3)CC2)c(Cl)cc1F` (stereo not given), the values for the AC50 in experiment [2], in experiment [8] and in experiment [9] were 10.2 µM (active), 8.32 µM (active) and 8.37 µM (active), respectively. For the same compound, the outcome in [7] and in experiment [3] was inactive.
Regarding `O=C(O)c1cccc(N(Cc2cccnc2)c2ccc(OC(F)F)c(OC(F)F)c2)c1`, the AC50 in experiment [10] is 4.96 µM (active); in [3], 0.00437 µM (active); in experiment [11] it was 3.28 µM (active). Besides, the compound was classed as inactive in experiment [5].
Take `CCCCC(CC)COC(=O)CCCCCCCCC(=O)OCC(CC)CCCC` (stereo not given): the result in [5] was inactive.
On to `COc1ccc2sc(C(=O)Nc3nnn[nH]3)c(OC(C)C)c2c1`, for which the AC50 in experiment [2] was 8.74 µM (active); in [12], 46.7 µM (active); in [13], 13.2 µM (active); in experiment [11] it was 0.476 µM (active); in experiment [14] it was 0.192 µM (active).
In the case of `CC[C@H](C)C(=O)O[C@H]1C[C@@H](C)C=C2C=C[C@H](C)[C@H](CC[C@@H]3C[C@@H](O)CC(=O)O3)[C@H]21`, the outcome in experiment [5], in [1], in experiment [8], in [9], in [11] and in [14] was inactive. The compound was classed as inactive in experiment [15].
In the case of `CC(C)CC(C)(O)C#CC(C)(O)CC(C)C` (stereo not given), the compound was called inactive in [7].
Turning to `NC(=O)NO`, the compound was classed as inactive in experiment [7] and in experiment [9].
On to `CC(C)CCO`, for which the compound was called inactive in experiment [1] and in [12].
For the compound `Clc1nc(Cl)c(Cl)c(Cl)c1Cl`, the call in experiment [16] was inactive.
`Cn1c(=O)cc(Oc2ccc(F)cc2F)c2cnc(NCC(C)(C)O)nc21`: the AC50 was 0.00703 µM (active) in experiment [10]; 34.6 µM (active) in experiment [5]; 0.914 µM (active) in [3]; 12.4 µM (active) in [11]; 8.25 µM (active) in experiment [4].
`CCCCCCc1ccc(O)cc1O`: the result in experiment [1], in experiment [11] and in experiment [17] was inactive. In [3], the half-maximal activity concentration (AC50) is 39.2 µM (active).
Regarding `O=C(O)c1cccc(Oc2ccccc2)c1`, the outcome in [7], in experiment [1], in [3], in experiment [13], in experiment [11] and in experiment [4] was inactive. Besides, the outcome in experiment [14], in experiment [17] and in [15] was inactive.
